# From the supplement of paper PMC4022240
# ± gives the standard deviation.
# T1: HaloTag-ATRX ADD domain (163-292)
# T1 chain: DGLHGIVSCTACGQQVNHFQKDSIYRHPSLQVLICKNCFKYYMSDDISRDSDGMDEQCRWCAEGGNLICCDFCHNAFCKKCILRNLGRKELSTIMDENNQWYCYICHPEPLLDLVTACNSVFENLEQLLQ
# B1: H2B 7-19 A P A P Kac K G Sph Kac K A V T (peptide)
# chain: APAPKKGSKKAVT
# B2: H2B 7-19 A P A P K Kac G S Kac K A V T (peptide)
# chain: APAPKKGSKKAVT
# B3: H2B 7-19 A P A P Kac Kac G S K K A V T (peptide)
# chain: APAPKKGSKKAVT
# B4: H2B 7-19 A P A P Kac K G Sph Kac Kac A V T (peptide)
# chain: APAPKKGSKKAVT
# B5: H2B 7-19 A P A P Kac K G Sph K Kac A V T (peptide)
# chain: APAPKKGSKKAVT
# B6: H2B 7-19 A P A P K Kac G S K Kac A V T (peptide)
# chain: APAPKKGSKKAVT
# B7: H2B 7-19 A P A P K Kac G Sph K Kac A V T (peptide)
# chain: APAPKKGSKKAVT
# B8: H2B 7-19 A P A P K K G Sph Kac Kac A V T (peptide)
# chain: APAPKKGSKKAVT
# B9: H2B 7-19 A P A P K Kac G Sph Kac K A V T (peptide)
# chain: APAPKKGSKKAVT
# B10: H2B 7-19 A P A P K K G S K Kac A V T (peptide)
# chain: APAPKKGSKKAVT
# Key:
# Assay in all cases: peptide microarray binding signal (635 nm), min-max normalized on array (fraction of array maximum); higher = stronger binding
# Conditions in all cases: peptide region: H2B 7-19
# [1] = target: T1, HaloTag-ATRX ADD domain (163-292)
# Method: (§1)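 Histone 13-mer peptides were synthesized as cellulose conjugates with a C-terminal 20-atom PEG linker and printed in triplicate on nitrocellulose. The sequence given is the unmodified backbone; PTMs (Kme1/2/3, Kac, Sph/Tph, Rme/Rme2a/Rme2s, Rcit) are listed in the label and the 'peptide modifications' condition. Slides were probed at 4 °C for 1 h with biotin-labelled (HQ)5-HaloTag reader fusions (ATRX-ADD, ING2-PHD) then streptavidin-Alexa647, or with rabbit histone antibodies then anti-rabbit Alexa647. The mean 635 nm signal of the triplicate spots was scaled 0-1 between the lowest and highest values on each array.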
# [2] = target: HaloTag-ING2 PHD (mouse Ing2 200-280)
# Method: as §1
# [3] = target: anti-H3K4me3 antibody ab8580
# Method: as §1
# [4] = target: anti-H3K9me3 antibody ab8898
# Method: as §1
# [5] = peptide modifications: H2BK11ac H2BS14ph H2BK15ac, binder concentration: 1:2,000 dilution
# [6] = peptide modifications: H2BK11ac H2BS14ph H2BK15ac, binder concentration: 1:10,000 dilution
# [7] = peptide modifications: H2BK12ac H2BK15ac, binder concentration: 1:2,000 dilution
# [8] = peptide modifications: H2BK12ac H2BK15ac, binder concentration: 1:10,000 dilution
# [9] = peptide modifications: H2BK11ac H2BK12ac, binder concentration: 1:2,000 dilution
# [10] = peptide modifications: H2BK11ac H2BK12ac, binder concentration: 1:10,000 dilution
# [11] = peptide modifications: H2BK11ac H2BS14ph H2BK15ac H2BK16ac, binder concentration: 1:2,000 dilution
# [12] = peptide modifications: H2BK11ac H2BS14ph H2BK15ac H2BK16ac, binder concentration: 1:10,000 dilution
# [13] = peptide modifications: H2BK11ac H2BS14ph H2BK16ac, binder concentration: 1:2,000 dilution
# [14] = peptide modifications: H2BK11ac H2BS14ph H2BK16ac, binder concentration: 1:10,000 dilution
# [15] = peptide modifications: H2BK12ac H2BK16ac, binder concentration: 1:2,000 dilution
# [16] = peptide modifications: H2BK12ac H2BK16ac, binder concentration: 1:10,000 dilution
# [17] = peptide modifications: H2BK12ac H2BS14ph H2BK16ac, binder concentration: 1:2,000 dilution
# [18] = peptide modifications: H2BK12ac H2BS14ph H2BK16ac, binder concentration: 1:10,000 dilution
# [19] = peptide modifications: H2BS14ph H2BK15ac H2BK16ac, binder concentration: 1:2,000 dilution
# [20] = peptide modifications: H2BS14ph H2BK15ac H2BK16ac, binder concentration: 1:10,000 dilution
# [21] = peptide modifications: H2BK12ac H2BS14ph H2BK15ac, binder concentration: 1:2,000 dilution
# [22] = peptide modifications: H2BK12ac H2BS14ph H2BK15ac, binder concentration: 1:10,000 dilution
# [23] = peptide modifications: H2BK16ac, binder concentration: 1:2,000 dilution
# [24] = peptide modifications: H2BK16ac, binder concentration: 1:10,000 dilution
binder,measurement,setting,value
B1,peptide microarray binding signal,"[1]; peptide modifications: H2BK11ac H2BS14ph H2BK15ac, binder concentration: 50 nM",0.00176 ± 7.1e-05
same,peptide microarray binding signal,"[1]; peptide modifications: H2BK11ac H2BS14ph H2BK15ac, binder concentration: 500 nM",0.00238 ± 7.9e-05
same,peptide microarray binding signal,"[2]; peptide modifications: H2BK11ac H2BS14ph H2BK15ac, binder concentration: 10 nM",0.00286 ± 8.4e-05
same,peptide microarray binding signal,"[2]; peptide modifications: H2BK11ac H2BS14ph H2BK15ac, binder concentration: 100 nM",0.00149 ± 3.1e-05
same,peptide microarray binding signal,[3]; [5],0.00157 ± 4.2e-05
same,peptide microarray binding signal,[3]; [6],0.000742 ± 1.3e-05
same,peptide microarray binding signal,[4]; [5],0.000393 ± 1e-05
same,peptide microarray binding signal,[4]; [6],0.000692 ± 7.3e-06
B2,peptide microarray binding signal,"[1]; peptide modifications: H2BK12ac H2BK15ac, binder concentration: 50 nM",0.00342 ± 5.6e-05
same,peptide microarray binding signal,"[1]; peptide modifications: H2BK12ac H2BK15ac, binder concentration: 500 nM",0.00938 ± 0.0002
same,peptide microarray binding signal,"[2]; peptide modifications: H2BK12ac H2BK15ac, binder concentration: 10 nM",0.00609 ± 0.00019
same,peptide microarray binding signal,"[2]; peptide modifications: H2BK12ac H2BK15ac, binder concentration: 100 nM",0.00503 ± 0.00011
same,peptide microarray binding signal,[3]; [7],0.00285 ± 0.0017
same,peptide microarray binding signal,[3]; [8],0.0012 ± 3.2e-05
same,peptide microarray binding signal,[4]; [7],0.000966 ± 7.9e-05
same,peptide microarray binding signal,[4]; [8],0.000923 ± 9.6e-06
B3,peptide microarray binding signal,"[1]; peptide modifications: H2BK11ac H2BK12ac, binder concentration: 50 nM",0.00411 ± 0.00015
same,peptide microarray binding signal,"[1]; peptide modifications: H2BK11ac H2BK12ac, binder concentration: 500 nM",0.0031 ± 0.001
same,peptide microarray binding signal,"[2]; peptide modifications: H2BK11ac H2BK12ac, binder concentration: 10 nM",0.00603 ± 0.00082
same,peptide microarray binding signal,"[2]; peptide modifications: H2BK11ac H2BK12ac, binder concentration: 100 nM",0.00822 ± 0.001
same,peptide microarray binding signal,[3]; [9],0.000245 ± 2.6e-06
same,peptide microarray binding signal,[3]; [10],0.000913 ± 1.6e-05
same,peptide microarray binding signal,[4]; [9],0.000906 ± 4.5e-05
same,peptide microarray binding signal,[4]; [10],0.00127 ± 1.3e-05
B4,peptide microarray binding signal,"[1]; peptide modifications: H2BK11ac H2BS14ph H2BK15ac H2BK16ac, binder concentration: 50 nM",0.00323 ± 0.00013
same,peptide microarray binding signal,"[1]; peptide modifications: H2BK11ac H2BS14ph H2BK15ac H2BK16ac, binder concentration: 500 nM",0.00167 ± 0.00033
same,peptide microarray binding signal,"[2]; peptide modifications: H2BK11ac H2BS14ph H2BK15ac H2BK16ac, binder concentration: 10 nM",0.00388 ± 8.9e-05
same,peptide microarray binding signal,"[2]; peptide modifications: H2BK11ac H2BS14ph H2BK15ac H2BK16ac, binder concentration: 100 nM",0.00269 ± 0.00017
same,peptide microarray binding signal,[3]; [11],0.000245 ± 1e-05
same,peptide microarray binding signal,[3]; [12],0.0012 ± 4.3e-05
same,peptide microarray binding signal,[4]; [11],0.000529 ± 1.3e-05
same,peptide microarray binding signal,[4]; [12],0.000865 ± 1.8e-05
B5,peptide microarray binding signal,"[1]; peptide modifications: H2BK11ac H2BS14ph H2BK16ac, binder concentration: 50 nM",0.00207 ± 8.4e-05
same,peptide microarray binding signal,"[1]; peptide modifications: H2BK11ac H2BS14ph H2BK16ac, binder concentration: 500 nM",0.00281 ± 2.2e-05
same,peptide microarray binding signal,"[2]; peptide modifications: H2BK11ac H2BS14ph H2BK16ac, binder concentration: 10 nM",0.00227 ± 3.4e-05
same,peptide microarray binding signal,"[2]; peptide modifications: H2BK11ac H2BS14ph H2BK16ac, binder concentration: 100 nM",0.00128 ± 1.3e-05
same,peptide microarray binding signal,[3]; [13],0.000396 ± 1.2e-05
same,peptide microarray binding signal,[3]; [14],0.000514 ± 5.5e-06
same,peptide microarray binding signal,[4]; [13],0.000242 ± 6.7e-06
same,peptide microarray binding signal,[4]; [14],0.000461 ± 8.7e-06
B6,peptide microarray binding signal,"[1]; peptide modifications: H2BK12ac H2BK16ac, binder concentration: 50 nM",0.0107 ± 0.00094
same,peptide microarray binding signal,"[1]; peptide modifications: H2BK12ac H2BK16ac, binder concentration: 500 nM",0.00552 ± 0.0027
same,peptide microarray binding signal,"[2]; peptide modifications: H2BK12ac H2BK16ac, binder concentration: 10 nM",0.00734 ± 0.00071
same,peptide microarray binding signal,"[2]; peptide modifications: H2BK12ac H2BK16ac, binder concentration: 100 nM",0.0104 ± 0.0012
same,peptide microarray binding signal,[3]; [15],0.000302 ± 2.2e-05
same,peptide microarray binding signal,[3]; [16],0.0016 ± 0.00014
same,peptide microarray binding signal,[4]; [15],0.00136 ± 0.00029
same,peptide microarray binding signal,[4]; [16],0.00127 ± 8.9e-05
B7,peptide microarray binding signal,"[1]; peptide modifications: H2BK12ac H2BS14ph H2BK16ac, binder concentration: 50 nM",0.00194 ± 3.1e-05
same,peptide microarray binding signal,"[1]; peptide modifications: H2BK12ac H2BS14ph H2BK16ac, binder concentration: 500 nM",0.00229 ± 3.3e-05
same,peptide microarray binding signal,"[2]; peptide modifications: H2BK12ac H2BS14ph H2BK16ac, binder concentration: 10 nM",0.00358 ± 0.00017
same,peptide microarray binding signal,"[2]; peptide modifications: H2BK12ac H2BS14ph H2BK16ac, binder concentration: 100 nM",0.00198 ± 0.00015
same,peptide microarray binding signal,[3]; [17],0.000831 ± 0.00011
same,peptide microarray binding signal,[3]; [18],0.000628 ± 6.7e-06
same,peptide microarray binding signal,[4]; [17],0.000362 ± 6.3e-06
same,peptide microarray binding signal,[4]; [18],0.00075 ± 1.6e-05
B8,peptide microarray binding signal,"[1]; peptide modifications: H2BS14ph H2BK15ac H2BK16ac, binder concentration: 50 nM",0.00307 ± 0.00018
same,peptide microarray binding signal,"[1]; peptide modifications: H2BS14ph H2BK15ac H2BK16ac, binder concentration: 500 nM",0.00848 ± 0.00083
same,peptide microarray binding signal,"[2]; peptide modifications: H2BS14ph H2BK15ac H2BK16ac, binder concentration: 10 nM",0.00525 ± 0.00091
same,peptide microarray binding signal,"[2]; peptide modifications: H2BS14ph H2BK15ac H2BK16ac, binder concentration: 100 nM",0.00312 ± 7.5e-05
same,peptide microarray binding signal,[3]; [19],0.00427 ± 0.00019
same,peptide microarray binding signal,[3]; [20],0.00108
same,peptide microarray binding signal,[4]; [19],0.000876 ± 3.2e-05
same,peptide microarray binding signal,[4]; [20],0.00104 ± 1.1e-05
B9,peptide microarray binding signal,"[1]; peptide modifications: H2BK12ac H2BS14ph H2BK15ac, binder concentration: 50 nM",0.00266 ± 0.00014
same,peptide microarray binding signal,"[1]; peptide modifications: H2BK12ac H2BS14ph H2BK15ac, binder concentration: 500 nM",0.00105 ± 0.00012
same,peptide microarray binding signal,"[2]; peptide modifications: H2BK12ac H2BS14ph H2BK15ac, binder concentration: 10 nM",0.00221 ± 5.8e-05
same,peptide microarray binding signal,"[2]; peptide modifications: H2BK12ac H2BS14ph H2BK15ac, binder concentration: 100 nM",0.00241 ± 8e-05
same,peptide microarray binding signal,[3]; [21],7.55e-05 ± 1.7e-06
same,peptide microarray binding signal,[3]; [22],0.000571 ± 1.1e-05
same,peptide microarray binding signal,[4]; [21],0.000362 ± 1.3e-05
same,peptide microarray binding signal,[4]; [22],0.00075 ± 2.1e-05
B10,peptide microarray binding signal,"[1]; peptide modifications: H2BK16ac, binder concentration: 50 nM",0.00392 ± 4.6e-05
same,peptide microarray binding signal,"[1]; peptide modifications: H2BK16ac, binder concentration: 500 nM",0.0109 ± 0.00096
same,peptide microarray binding signal,"[2]; peptide modifications: H2BK16ac, binder concentration: 10 nM",0.0037 ± 0.00013
same,peptide microarray binding signal,"[2]; peptide modifications: H2BK16ac, binder concentration: 100 nM",0.00617 ± 0.00026
same,peptide microarray binding signal,[3]; [23],0.00417 ± 0.00052
same,peptide microarray binding signal,[3]; [24],0.00097 ± 9.9e-06
same,peptide microarray binding signal,[4]; [23],0.000966 ± 4.4e-05
same,peptide microarray binding signal,[4]; [24],0.00144 ± 7.5e-05
